sPLA2-III inh = Blocks human group III sPLA2 activity | Q9NZ20 | QFRET BODIPY PC-A2 liposome hydrolysis, fluorescence | inhibition, % at 12.2 µM | actives 0.56% (n = 370,000) | AID 743126;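 active = inhibition above mean plus 3 SD of compounds lying within the high and low control bounds, cut at about 19% in these data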;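 also: 0% = median of test compound wells and 100% = no enzyme DMSO wells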
FAS TE block = FAS thioesterase (human) inhibition. P49327. actives 0.67% (n = 360,000). AID 602261. recombinant FAS-TE, OMFH fluorogenic substrate, fluorescence endpoint. inhibition, % at 15 µM;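 active = compounds whose normalised, plate-corrected inhibition of enzyme fluorescence in the single-dose primary screen is 50% or more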;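 also: 0% = DMSO with enzyme and 100% = substrate without enzyme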
GRIN3A LBD mod = NR3A (human) ligand-binding domain modulation. NR3A LBD differential scanning fluorimetry, Tm shift; 0% = protein alone, 100% = glycine-bound protein. Tm shift relative to glycine control, % at 25 µM. actives 2.5% (n = 340,000). AID 1259313;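 active = melting temperature shift of at least 10% of the positive control shift, at one fixed dose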
ADAM10 inh = inhibitors of human ADAM10. O14672. recombinant ADAM10, EDANS/DABCYL FRET peptide cleavage, 3 h. inhibition, % at 7 µM. actives 0.62% (n = 370,000). AID 720582;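 active = inhibition above a per-campaign cutoff equal to the mean of compounds falling between control-based bounds plus 3 SD, cut at about 20% in these data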;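 also: 0% = DMSO wells while the 100% control is not disclosed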
ADAM17 inh = inhibitors of human ADAM17 | P78536 | recombinant ADAM17, EDANS/DABCYL FRET peptide cleavage | actives 0.83% (n = 370,000) | inhibition, % at 6.95 µM | AID 720648;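 active = inhibition above the mean of compounds lying between control limits plus 3 SD, set per campaign, cut at about 8.5% in these data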;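 also: 0% = DMSO-only wells as the low control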
Numbers without * were called inactive; i = inactive; . = not tested or not shown. Sampled rows, rich in hits. Any-hit rate of the full collection: about 4.3%.

SMILES | sPLA2-III inh | FAS TE block | GRIN3A LBD mod | ADAM10 inh | ADAM17 inh
COc1ccc(NC(=O)OC[C@@H]2CSCCS(=O)(=O)N2)cc1 | 13 | . | . | -13 | -5
COc1cc(NS(=O)(=O)N2CCCC2)cc(OC)c1OC | -4 | 7 | 15* | 7 | -1
NC(=S)n1[nH]c(-c2ccc([N+](=O)[O-])cc2)c(N=Nc2ccccc2[N+](=O)[O-])c1=O | 0 | 23 | -2 | -1 | 1
O=C(NCC1CCCO1)C1CCN(C(=O)c2ccc(Br)cc2)CC1 (configuration not stated) | -2 | -10 | 14* | -4 | -3
COc1cccc(NC(=O)CN(C)C(=O)c2cccnc2Nc2cccc(C(F)(F)F)c2)c1 | . | 38 | 35* | . | .
O=C(NCCc1c[nH]c2ccccc12)OCc1cn(Cc2cccc(F)c2F)nn1 | -64 | . | . | -1 | -6
COc1cc([N+](=O)[O-])ccc1NC(=S)Nc1cc(C(=O)OC(C)C)cc(C(=O)OC(C)C)c1 | -1 | 13 | 12* | -131 | -36
N#CC1C(=O)NC(=O)C(C#N)C12CCCC2 (configuration not stated) | 6 | -4 | . | -10 | 0
O=C(COC(=O)CCSc1ccc(Cl)cc1)NCCc1ccccc1 | -5 | -5 | 16* | 7 | 3
Cc1cc(=O)n(Cc2ccco2)c(=S)[nH]1 | 6 | -7 | . | -19 | -5
Nc1nc(N)c2sc3nc(C(F)(F)F)cc(C(F)(F)F)c3c2n1 | 2 | 3 | 32* | -7 | 2
CCCCCN1CCCCC(NC(=O)C(C)(C)C)C1=O (configuration not stated) | 4 | . | . | -7 | -5
C[C@@H]1CN([C@H](C)CO)S(=O)(=O)c2ccc(Br)cc2O[C@H]1CN(C)CC1CCOCC1 | -10 | . | . | 4 | -2
CCOc1ccc(NC(=O)C(C)Oc2ccccc2C(=O)Nc2ccc(C)c(Cl)c2)cc1 (configuration not stated) | -45 | 30 | 26* | 14 | 3
O=C1CC(c2cccc(Cl)c2)c2cc3c(cc2N1)CCC3 (configuration not stated) | -1 | 20 | -47 | 5 | 7
COc1ccc(NC(=O)c2cccc(F)c2)cc1Cl | 0 | 2 | 10* | 1 | -1
c1ccc(-c2nc3ccccc3nc2-c2ccc(CN3CCC4(CC3)CNc3ccccc34)cc2)cc1 | 11 | . | . | -3 | 0
COC(=O)[C@]12C[C@H](CC(=O)NCc3ccccc3)C(=O)N(Cc3ccc(Cl)cc3Cl)C1=C[C@H](C1CCCC1)O[C@@H]2C | -11 | . | . | 3 | -4
Oc1ccc(/C=N\Nc2cc(N3CCOCC3)nc(N3CCOCC3)n2)c(O)c1 | -15 | 8 | -10 | -31 | -1
Clc1ccc(/C=C/c2nc3ccccc3[nH]2)c(Cl)c1 | -11 | 12 | 17* | i | i
COc1ccc(NC(=O)c2cc(Br)ccc2Cl)c([N+](=O)[O-])c1 | 3 | 5 | 3 | -1 | -3
O=C(Nc1ccccc1)Nc1cccc(C(F)(F)F)c1 | -11 | 10 | 27* | 10 | 3
CC(=O)Nc1nc2ncccn2c1-c1ccc(F)c(F)c1 | 16 | . | . | i | -367
CCN(CC)c1nc(Nc2ccccc2)nc(Oc2ccc(C(=O)OC)cc2)n1 | -1 | 28 | 14* | -4 | -3
CC(C)(C)N1C(=O)[C@H]2[C@@H](c3ccc(Br)cc3)N3C(=O)N(c4cccc(Br)c4)C(=O)[C@@]3(Cc3ccccc3)[C@H]2C1=O | . | 86* | 10* | . | .
SMILES | sPLA2-III inh | FAS TE block | GRIN3A LBD mod | ADAM10 inh | ADAM17 inh
COc1ccc(C(=O)Nc2ccc3ccccc3c2)c(OC)c1 | -6 | 27 | 18* | 13 | 3
COc1ccc(NS(=O)(=O)c2cc([N+](=O)[O-])ccc2N/N=C\c2c(C)[nH]c3ccccc23)cc1 | -10 | -6 | 28* | -3 | -1
Cc1cccc(C)c1OC1(c2ccccc2)OC(=O)c2ccccc21 (configuration not stated) | -11 | 27 | -1 | 10 | -2
COC(=O)[C@]12C[C@H](CC(=O)NCc3cccc(C(F)(F)F)c3)C(=O)N(Cc3ccc(Cl)cc3Cl)C1=C[C@H](C1CCCC1)O[C@@H]2C | 5 | . | . | -6 | -4
CCOC(=O)[C@]12CCCC=C1N(CCCOC)C(=O)[C@@H]2CC(=O)NCc1cccc(C(F)(F)F)c1 | 5 | . | . | -10 | 1
Cc1ccc(CNC(=O)[C@@H](Cc2ccccc2)NC(=O)[C@H]2O[C@@H](n3ccc(N)nc3=O)[C@H](O)[C@@H]2O)o1 | 7 | . | . | -9 | -6
CC(C)CN1C(=O)[C@]2(CC(=O)N(C)C2c2ccccc2)c2cc(-n3cc(-c4ccccc4)nn3)ccc21 (some centres not stated) | 3 | . | . | 2 | 5
C=CC[C@@H](CC(=O)NCCO)C(=O)N[C@H](COC(=O)[C@H](CC=C)CC(=O)OC(C)(C)C)Cc1c[nH]c2ccccc12 | -65 | -3 | -3 | -8 | 2
O=C(Nc1ccc(O)cc1)/C(=C\C=C\c1ccccc1)NC(=O)c1ccccc1 | -23 | 15 | 27* | 2 | 3
C#CCNC(=O)C[C@H]1C[C@@]2(C(=O)OC)C(=C[C@H](COCc3ccccc3)O[C@@H]2C)N(Cc2ccccc2)C1=O | 0 | . | . | -1 | -3
O=C(Nc1cccc(Cl)c1)Nc1csc([N+](=O)[O-])c1 | -18 | 33 | 31* | 14 | 3
O=[N+]([O-])c1ccc(N/N=C/c2cn(-c3ccccc3)nc2-c2ccccc2)cc1 | -1 | -3 | 41* | 5 | -5
Cc1c(C(=O)NC(=S)NCC(C)C)oc2ccccc12 | 5 | -5 | 18* | -2 | -5
Cc1nc(N/C(N)=N/S(=O)(=O)c2ccc([N+](=O)[O-])cc2)nc2ccccc12 | -1 | 26 | -2 | -2 | -3
O=C(Nc1ccc(NC(=S)NC(=O)c2ccccc2F)cc1)c1cccs1 | -17 | 20 | 20* | 8 | 6
CC(NS(=O)(=O)c1cccc(Cl)c1)C(=O)Nc1ccc(-c2nc3ccccc3s2)cc1 (configuration not stated) | -19 | 24 | 30* | -44 | -16
Brc1ccc(Nc2nc(-c3cccnc3)cs2)cc1 | -3 | 10 | 21* | 8 | -1
COc1ccc(CCC(=O)Nc2ccc(-c3noc(-c4ccc(OC)c(OC)c4)n3)cc2)cc1 | 2 | 1 | 1 | 5 | 2
CC(=O)Nc1ccc2nc(SCC(=O)Nc3ccc(N4CCOCC4)c(Cl)c3)sc2c1 | -8 | -1 | 25* | -4 | -2
Clc1cccc(N/N=C/c2ccc(N3CCOCC3)s2)c1 | 3 | 45 | 19* | 1 | 0
CC(=O)c1cc(-c2ccccc2)n(CC(=O)NCc2ccc(Cl)cc2)c1C | -2 | . | . | -8 | 1
COC(=O)[C@]12C[C@H](CC(=O)NCc3ccc(OC)c(OC)c3)C(=O)N(Cc3ccco3)C1=C[C@H](C(C)C)O[C@@H]2C1CC1 | 6 | . | . | -10 | 1
COc1ccc(C)cc1NC(=O)Cc1csc(NC(=O)Nc2ccccc2OC)n1 | 2 | 18 | . | -3 | -2
CCN(Cc1ccccc1)C(=O)C1CCCN(c2ncccn2)C1 (configuration not stated) | 1 | . | . | -24 | -6
C=CCNC(=S)NNc1nc2c(c(=O)[nH]1)C1(CCCC1)Cc1ccccc1-2 | 19 | 12 | -2 | -30 | -4
O=c1[nH]c2ccc(Br)cc2o1 | 6 | -10 | 11* | -14 | -5
COc1ccc(/C=C2\SC(=S)N(CCCC(=O)Nc3ccc(O)cc3)C2=O)cc1 | -33 | 9 | 5 | 9 | 1
COC(=O)[C@]12C[C@H](CC(=O)N3CCN(C(=O)c4ccco4)CC3)C(=O)N(Cc3cccc4ccccc34)C1=C[C@H](COCc1ccccc1)O[C@@H]2C | -11 | . | . | 8 | 4
